We go through 8 compounds from PubChem BioAssay (NCI).

Where “and” joins values, the source holds several entries; their conditions need not be identical. Identical values can stand only once. Compounds without any hit were thinned out: in the full panel of roughly 83,000, 20% have a hit.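 Interpretation: 100, growth as untreated; towards 0, rising growth inhibition; 0, no net growth; 0 to -100, cell death. Compounds scoring below 10 were considered active.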 Calls of active or inactive are those of the source.

Common to all, as to assay: NCI-60 one-dose screen, 48 h (100 = growth as untreated, 0 = no growth, -100 = all killed)
Test [1] relates to SR leukemia.
Test [2] deals with RPMI-8226 leukemia.
Test [3] has as its system OVCAR-8 ovarian.
The test system of test [4] is OVCAR-5 ovarian.
The test system of test [5] is OVCAR-4 ovarian.
Test [6] concerns SK-OV-3 ovarian.
In test [7] the test system is IGROV1 ovarian.
Test [8] concerns OVCAR-3 ovarian.
The subject of test [9] is HS 578T breast.
The test system of test [10] is NCI/ADR-RES ovarian.

Regarding `O=C1C=CC(=O)N1c1ccc(N2C(=O)C=CC2=O)cc1`, the growth in test [1] (10 µM) was 0.0539% (active); in test [2] (10 µM), 38.6% (inactive); in test [3] (10 µM), 109% (inactive); in [4] (10 µM), 97.7% (inactive); in [5] (10 µM) it was 101% (inactive); in test [6] (10 µM), 97.3% (inactive). The growth in test [7] (10 µM) was 105% (inactive); in test [8] (10 µM), 103% (inactive); in test [9] (10 µM), 128% (inactive); in test [10] (10 µM) it was 102% (inactive).

On to `NCc1c(O)ccc2ccccc12`, for which the growth in test [1] (10 µM) is 87.8% (inactive); in [2] (10 µM), 101% (inactive); in [3] (10 µM) it was 103% (inactive); in test [4] (10 µM), 96.9% (inactive); in test [5] (10 µM), 111% (inactive); in [6] (10 µM), 96.9% (inactive). For the same compound, the growth in test [7] (10 µM) was 94.7% (inactive); in [8] (10 µM) it was 99.4% (inactive); in test [9] (10 µM), 94.5% (inactive); in test [10] (10 µM), 103% (inactive).

For the compound `CC(=O)O[C@H]1C(=O)[C@@]2(C)[C@H]([C@H](OC(=O)c3ccccc3)[C@]3(O)C[C@H](OC(=O)[C@H](O)[C@@H](NC(=O)c4ccccc4)c4ccccc4)C(C)=C1C3(C)C)[C@]1(OC(C)=O)CO[C@@H]1C[C@@H]2O`, the growth was 19.1% (inactive) in test [1] (0.01 µM); 7.15% (active) in [1] (2.5 µM); 9.15% (active) in test [1] (5 µM); -2.72% (active) and 12.2% (inactive) in test [1] (10 µM); -10.5% (active) in test [2] (0.01 µM); 11.4% (inactive) in [2] (2.5 µM). Besides, the growth in [2] (5 µM) was 1.39% (active); in [2] (10 µM) it was -42.3% (active) and 8.81% (active); in test [3] (2.5 µM), 4.98% (active); in test [3] (5 µM) it was 11.6% (inactive); in [3] (10 µM), 18.4% (inactive); in [4] (0.01 µM), 20.6% (inactive). Further, the growth in test [4] (2.5 µM) is 9.17% (active); in test [4] (5 µM), 10.8% (inactive); in [4] (10 µM) it was 41.8% (inactive) and 13.7% (inactive); in test [5] (0.01 µM), 64.7% (inactive); in test [5] (2.5 µM), 56.9% (inactive); in [5] (5 µM) it was 61.3% (inactive). In addition, the growth is -13% (active) and 57.6% (inactive) in [5] (10 µM); 52% (inactive) in test [6] (0.01 µM); 10.2% (inactive) in [6] (2.5 µM); 16.2% (inactive) in test [6] (5 µM); 42.9% (inactive) and 12.8% (inactive) in test [6] (10 µM); 39% (inactive) in test [7] (0.01 µM). For the same compound, the growth in test [7] (2.5 µM) was 32.2% (inactive); in test [7] (5 µM) it was 35.2% (inactive); in test [7] (10 µM) it was -24.8% (active) and 39.1% (inactive); in test [8] (0.01 µM), -6.94% (active); in test [8] (2.5 µM), -5.62% (active); in test [8] (5 µM) it was -2.89% (active). Also, the growth was 0.613% (active) and 0.903% (active) in test [8] (10 µM); -47.1% (active) in test [9] (0.01 µM); -18.5% (active) in test [9] (2.5 µM); -14.2% (active) in test [9] (5 µM); -14.9% (active) and 2.62% (active) in test [9] (10 µM); 92.8% (inactive) in test [10] (0.01 µM). In addition, the growth was 50.7% (inactive) in test [10] (2.5 µM); 25.9% (inactive) in [10] (5 µM); -0.311% (active) and 9.92% (active) in test [10] (10 µM).

With `CC[C@@]1(OC(=O)CN(C)C)C(=O)OCc2c1cc1n(c2=O)Cc2cc3c(N)cccc3nc2-1`, the growth in [1] (10 µM) was -3.07% (active); in [2] (10 µM), 2.58% (active); in test [3] (10 µM) it was 14.5% (inactive); in [4] (10 µM) it was 15.1% (inactive); in test [5] (10 µM), 10.2% (inactive); in test [6] (10 µM) it was 2.84% (active). The growth in [7] (10 µM) is -3.28% (active); in test [8] (10 µM), -34.2% (active); in test [9] (10 µM), 62.5% (inactive); in [10] (10 µM), 5.59% (active).

On to `Cc1cc(C)c(N2C(=O)CC(Sc3ccccc3N)C2=O)c(C)c1` (centres undefined), for which the growth in test [1] (10 µM) is 23.4% (inactive); in test [2] (10 µM) it was 66.3% (inactive); in test [3] (10 µM) it was 91.1% (inactive); in test [4] (10 µM), 118% (inactive); in test [5] (10 µM) it was 71.4% (inactive); in test [6] (10 µM) it was 71.6% (inactive). The growth was 92% (inactive) in [7] (10 µM), 71.1% (inactive) in test [8] (10 µM), 81% (inactive) in [9] (10 µM) and 75% (inactive) in [10] (10 µM).

Turning to `O=S(=O)(c1cc(Cl)ccc1O)c1cc(Cl)ccc1O`, the growth in [1] (10 µM) is 84.6% (inactive); in test [2] (10 µM), 51.2% (inactive); in test [3] (10 µM), 83.7% (inactive); in test [4] (10 µM), 116% (inactive); in [5] (10 µM) it was 85.3% (inactive); in [6] (10 µM), 78.4% (inactive). The growth in [7] (10 µM) was 83.5% (inactive); in test [8] (10 µM), 78% (inactive); in test [9] (10 µM) it was 65.6% (inactive); in test [10] (10 µM) it was 91.9% (inactive).

For the compound `CN(C)c1ccc(/C=C/c2ccnc3ccccc23)cc1N`, the growth in test [1] (10 µM) was 41.4% (inactive); in [2] (10 µM), 37.4% (inactive); in test [3] (10 µM), 75.3% (inactive); in test [4] (10 µM), 91.8% (inactive); in [5] (10 µM), 58.2% (inactive); in [6] (10 µM) it was 72% (inactive). Besides, the growth in [7] (10 µM) was 65.7% (inactive); in test [8] (10 µM), 70.7% (inactive); in test [9] (10 µM) it was 80.2% (inactive); in test [10] (10 µM), 68% (inactive).

Regarding `O=Nc1ccc(Nc2ccccc2)cc1`, the growth in test [1] (10 µM) is 28.2% (inactive); in test [2] (10 µM), 27.1% (inactive); in [3] (10 µM), 66.4% (inactive); in [4] (10 µM), 103% (inactive); in test [5] (10 µM), 57.3% (inactive); in test [6] (10 µM), 108% (inactive). Also, the growth was 102% (inactive) in test [7] (10 µM), 49.4% (inactive) in test [8] (10 µM), 111% (inactive) in test [9] (10 µM) and 87.9% (inactive) in test [10] (10 µM).
